According to PubChem BioAssay (NCI):
Compounds without any hit were thinned out: in the full panel of roughly 83,000, 20% have a hit.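 96-well plates, one dose, 48 hours. Percent growth reported; active if below 10.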 Calls of active or inactive are those of the source.

Experiments:
Assay in all cases: NCI-60 one-dose screen, 48 h (100 = growth as untreated, 0 = no growth, -100 = all killed)
Details in all cases: 10 µM unless noted
[1] = system: NCI-H23 lung
[2] = system: NCI-H226 lung
[3] = system: NCI-H322M lung
[4] = system: HOP-62 NSCLC
[5] = system: NCI-H460 lung
[6] = system: HOP-92 NSCLC
[7] = system: NCI-H522 lung
[8] = system: A549/ATCC NSCLC
[9] = system: 786-0 renal
[10] = system: COLO 205 colon
[11] = system: DU-145 prostate
[12] = system: K-562 leukemia
[13] = system: MDA-MB-231 breast
[14] = system: RXF 393 renal
[15] = system: SF-268 CNS
[16] = system: SF-295 CNS
[17] = system: SF-539 CNS
[18] = system: UACC-257 melanoma
[19] = system: M14 melanoma
[20] = system: MALME-3M melanoma

Measured: growth

S=c1[nH]nc2ccccn12
inactive: [1] 104% | [2] 122% | [3] 105% | [4] 102% | [5] 109% | [6] 100% | [7] 82.3% | [8] 106% | [9] 112% | [10] 118% | [11] 114% | [12] 92.6% | [13] 103% | [14] 119% | [15] 117% | [16] 108% | [17] 99.1% | [18] 108% | [19] 108%

CCOc1ccc(NC(=O)c2ccccc2-c2ccccc2C(=O)O)cc1
inactive: [1] 109% | [2] 104% | [3] 106% | [4] 106% | [5] 113% | [6] 106% | [7] 104% | [8] 107% | [9] 105% | [10] 113% | [11] 106% | [12] 90.2% | [13] 107% | [14] 114% | [15] 105% | [16] 115% | [17] 117% | [18] 112% | [19] 113%

O=C(O)c1cccc2c1-c1ccc(Cl)cc1C2
inactive: [1] 106% | [2] 100% | [3] 97.1% | [4] 106% | [5] 113% | [6] 112% | [7] 88.2% | [8] 105% | [9] 110% | [10] 114% | [11] 110% | [12] 97.9% | [13] 108% | [14] 124% | [15] 107% | [16] 116% | [17] 104% | [18] 107% | [19] 120%

CC1c2ccccc2N(S(=O)(=O)c2ccccc2)C1C (configuration not stated)
inactive: [1] 89.4% | [2] 88.4% | [3] 102% | [4] 95.4% | [5] 115% | [6] 86.8% | [7] 76.9% | [8] 92% | [9] 102% | [10] 97.6% | [11] 102% | [12] 34.1% | [13] 91.2% | [14] 88% | [15] 102% | [16] 94.9% | [17] 104% | [18] 93.6% | [19] 77.6%

Cn1cc(-c2csc(-c3c[nH]c4ccccc34)n2)c2cccnc21
active: [7] 5.06% | [10] 9.57% | [16] 6.62% | [17] -1.15%
inactive: [1] 30.3% | [2] 60.3% | [3] 56.1% | [4] 45.5% | [5] 14.6% | [6] 49.5% | [8] 40.3% | [9] 45.7% | [11] 16.5% | [12] 18.9% | [13] 48.3% | [14] 12.6% | [15] 45.4% | [18] 64.6% | [19] 23.8%

CC(=O)O[C@H]1CC[C@@]2(C)C(=CC[C@@H]3[C@@H]2CC[C@]2(C)C(=O)N(O)C(=O)C[C@@H]32)C1
inactive: [1] 68% | [2] 107% | [3] 91.9% | [4] 68.5% | [5] 60.8% | [6] 93% | [7] 75.5% | [8] 86.9% | [9] 81.1% | [10] 112% | [11] 86.9% | [12] 49.9% | [13] 97.9% | [14] 74% | [15] 91.7% | [16] 98.9% | [17] 105% | [18] 106% | [19] 96.4%

Cn1cc(-c2nc(-c3cn(C)c4ncccc34)cs2)c2ccccc21
active: [7] -1.88% | [19] 8.62%
inactive: [1] 43.6% | [2] 66.9% | [3] 58.5% | [4] 36.1% | [5] 16.7% | [6] 75.3% | [8] 38.8% | [9] 39.3% | [10] 32.8% | [11] 58.9% | [12] 12.6% | [13] 48.6% | [14] 35.5% | [15] 45.4% | [16] 20.7% | [17] 27.6% | [18] 60.6%

O=C(NC1=CC(=O)c2ccccc2C1=O)c1ccccc1
active: [6] -84.1% | [7] -48.8% | [12] -0.828% | [16] 4.13% | [18] -4.63%
inactive: [1] 18.7% | [2] 37.3% | [3] 57.9% | [4] 49.7% | [5] 10.2% | [8] 23.8% | [9] 39.9% | [10] 48% | [11] 63.4% | [13] 16.9% | [14] 35.3% | [15] 39.3% | [17] 10.5% | [19] 33.9%

Cc1cc(C=O)c(C)c2c1[nH]c1ccccc12
inactive: [1] 98.5% | [3] 97.7% | [4] 103% | [5] 76.1% | [6] 88.7% | [7] 88.5% | [8] 99.2% | [9] 100% | [10] 110% | [11] 107% | [12] 97.8% | [13] 90.5% | [14] 117% | [15] 96.8% | [17] 95.9% | [18] 78.6% | [19] 105%
active: [2] -21.9%

O=C(O)c1cccc2c1C(=O)N(c1ccc3c(c1)Cc1ccccc1-3)C2=O
inactive: [1] 122% | [2] 111% | [3] 111% | [4] 112% | [5] 117% | [6] 109% | [7] 92.3% | [8] 98.6% | [9] 107% | [10] 121% | [11] 116% | [12] 105% | [13] 113% | [14] 110% | [15] 117% | [16] 121% | [17] 110% | [18] 109% | [19] 119%

Fc1ccc2[nH]cc(-c3nc(-c4c[nH]c5ncccc45)cs3)c2c1
inactive: [1] 43.7% | [2] 47.4% | [3] 74.6% | [4] 47.6% | [6] 24.3% | [8] 31.1% | [9] 41.5% | [10] 45.1% | [11] 30.5% | [12] 16.9% | [13] 44.4% | [14] 55% | [15] 48.9% | [16] 17.8% | [17] 27.3% | [18] 53.8% | [19] 46.1%
active: [5] 9.85% | [7] -7.49%

O=C(N/N=C\c1c(O)ccc2ccccc12)C1CC1
inactive: [1] 36.4% | [2] 79.6% | [3] 33.7% | [4] 55.8% | [5] 32.9% | [6] 43.1% | [7] 11.6% | [8] 58.4% | [9] 49.6% | [10] 96.3% | [11] 69.1% | [12] 34% | [13] 38.5% | [14] 50.4% | [15] 42.3% | [16] 30% | [17] 33.2% | [18] 11.2% | [19] 39.9%

Cc1nn2c(-c3nc4cc(Cl)c(Cl)cc4[nH]3)c(-c3ccc(F)cc3)nc2s1
active: [2] 4.31% | [3] -20% | [4] -36.8% | [5] -13.4% | [6] -7.53% | [8] 5.51% | [9] -79.5% | [13] -12.9% | [14] -5.06% | [17] 6.21% | [18] -21%
inactive: [1] 55.8% | [7] 65.2% | [10] 17.7% | [11] 52.8% | [12] 68% | [15] 28% | [19] 30.1%

C/C(=N\NC(=O)C(C)SC(C)C(=O)N/N=C(\C)c1cccnc1)c1cccnc1 (configuration not stated)
inactive: [1] 103% | [2] 106% | [3] 104% | [4] 106% | [5] 104% | [6] 114% | [7] 77.4% | [8] 108% | [9] 115% | [10] 107% | [11] 111% | [12] 91.9% | [13] 109% | [14] 130% | [15] 108% | [16] 116% | [17] 104% | [18] 113% | [19] 111%

C(=C\c1c[nH]c2ccccc12)/c1ccc2ccccc2n1
inactive: [1] 91.3% | [2] 76.5% | [3] 77.5% | [4] 89.6% | [5] 79.7% | [6] 61.3% | [7] 53.8% | [8] 63.3% | [9] 77.8% | [10] 84.4% | [11] 92.7% | [12] 51.9% | [13] 56.4% | [14] 92.1% | [15] 71.4% | [16] 81.4% | [17] 87.9% | [18] 90.2% | [19] 82.2%

C=C(C)[C@@H]1CC[C@]2(C(=O)N3CCN(C)CC3)CC[C@]3(C)[C@H](CC[C@@H]4[C@@]5(C)C/C(=C/c6ccc(C(F)(F)F)cc6)C(=O)C(C)(C)[C@@H]5CC[C@]43C)[C@@H]12
inactive: [1] 99.2% | [2] 101% | [3] 96.5% | [4] 96.6% | [5] 97.9% | [6] 78.1% | [7] 94.4% | [8] 92.6% | [9] 90.3% | [11] 104% | [12] 72.9% | [20] 90.8% | [13] 94.9% | [14] 97.4% | [15] 92.8% | [16] 101% | [17] 88.6% | [18] 98.5% | [19] 94.8%
